The target of one assay is Albumin (Bos taurus) (UniProt P02769). The assay can be described thus: bovine serum albumin binders on microarray, profiling panel, artefact control for SMM control protein annotation, biochemical, small-molecule microarray, Alexa647 label, 635/667 nm fluorescence (AID 1118).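 Also: score merges 667 nm emission intensity and signal-to-noise per printed compound spot.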 The note with it: BSA-A647 binding, fluorescence 635 nm, higher = more signal.
Assay [1] can be described thus: small-molecule microarray binders of probe aXIP, primary screen, biochemical, NeuroSMM set, 635/667 nm fluorescence (AID 1119).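 Also: probe is the protein aXip251-270 applied at 1 µg/mL to compound-printed slides; binding of probe to printed compounds measured as 667 nm fluorescence plus signal to noise.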 To be noted: higher = more signal, called active from +8 up or from −8 down.
Assay [2] in a line: small-molecule binders of probe aNOTCH3, primary screen, biochemical, small-molecule microarray, 635/667 nm fluorescence (AID 1120).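 Also: probe is a biotin-tagged antibody raised against NOTCH3 rather than NOTCH3 protein; score merges spot fluorescence near 667 nm with spot signal to noise.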 To be noted: higher = more signal.
Assay [3] can be described thus: small-molecule binders of probe aNOTCH2, primary screen, biochemical, small-molecule microarray, 635/667 nm fluorescence (AID 1121).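 Also: score merges feature fluorescence read at 667 nm with its signal to noise.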 The note with it: higher = more signal.
In assay [4] the target is Carbonic anhydrase 2 (Homo sapiens) (UniProt P00918). The assay can be described thus: CAII small-molecule binders, profiling panel, biochemical, small-molecule microarray, Alexa647-labelled CAII (AID 1122). The note with it: CAII-A647 binding fluorescence, higher = more signal.
The nature of assay [5]: COS7 lysate on small-molecule microarray, probe aHis, 635 nm (AID 1123).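 Also: z-score combines 667nm fluorescence intensity with signal-to-noise per printed compound spot.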 To be noted: COS7 cell lysate, fluorescence, higher = more signal.
The nature of assay [6]: compound binding in COS7 lysate, probe aLAP1, primary screen, cell lysate, small-molecule microarray (AID 1124).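 Also: lysate comes from COS7 cells expressing LAP1 and is applied at 0.3 µg/mL; score merges spot fluorescence near 667 nm with signal-to-noise over triplicate slides.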 The note with it: probe aLAP1, fluorescence, higher = more signal.
A further assay deals with Sam68 (KHDRBS1). The assay can be described thus: Sam68 small-molecule binders, primary screen, biochemical, small-molecule microarray, 635 nm fluorescence (AID 1125).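 Also: score merges 667 nm channel intensity with signal to noise over triplicate slides.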 The note with it: small-molecule microarray binding, higher = more signal.
Assay [7] relates to Chordin-like protein 2 (CHRDL2). The assay can be described thus: CHRDL2 small-molecule binders, primary screen, biochemical, small-molecule microarray, 635 nm fluorescence (AID 1126).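 Also: printed compound slides probed with Chrdl2 protein at 4 µg/mL for 1 h at 4 C; score merges 667 nm emission intensity with signal to noise over three replicate slides.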 The note with it: small-molecule microarray binding, fluorescence 635 nm; higher = more signal.
The target of assay [8] is Concanavalin-A (Canavalia ensiformis) (UniProt P02866). In words: ConA small-molecule binders, primary screen, artefact control for SMM control protein annotation, biochemical, small-molecule microarray, Alexa647 label, 635 nm (AID 1127).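 Also: z combines 667 nm emission intensity with signal-to-noise across three replicate slides.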 The note with it: ConA-A647 binding fluorescence, higher = more signal.
Assay [9] can be described thus: anti-His antibody binders, primary screen, artefact control for SMM control protein annotation, biochemical, small-molecule microarray, 635 nm fluorescence (AID 1128).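 Also: score merges feature fluorescence with signal-to-noise for each printed compound spot.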 The note with it: anti-His Alexa647 antibody binding, higher = more signal.
In assay [10] the test system is Human papillomavirus type 1a E7 protein (residues 1-88). In words: HPV1a E7 small-molecule binders, primary screen, biochemical, small-molecule microarray, residues 1-88, 635 nm (AID 1129). The note with it: small-molecule microarray binding, fluorescence 635 nm; higher = more signal.
Assay [11] addresses Focal adhesion kinase 1 (Homo sapiens) (UniProt Q05397). In words: small-molecule microarray binders of FAK, primary screen, biochemical, 635/667 nm fluorescence, BSA, DTT (AID 1130).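 Also: composite of spot emission at 667 nm and signal to noise over triplicate slides.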 The note with it: PTK2 binding, 635 nm fluorescence, higher = more signal.
In assay [12] the test system is Fibrinogen (Alexa647-labelled). In words: fibrinogen binders on compound microarrays, profiling panel, artefact control for SMM control-protein annotation, biochemical, small-molecule microarray, 635/667 nm fluorescence (AID 1131).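 Also: z-score merges 667 nm fluorescence with per-spot signal-to-noise over triplicate slides.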 The note with it: fibrinogen-A647 binding fluorescence, higher = more signal.
The target of assay [13] is Follistatin (Homo sapiens) (UniProt P19883). In words: follistatin binders on small-molecule microarrays, primary screen, biochemical, small-molecule microarray, 635/667 nm fluorescence (AID 1132). To be noted: FST binding, 635 nm fluorescence, higher = more signal.
For assay [14], the target named is Fibroblast growth factor 2 (Homo sapiens) (UniProt P09038). In words: FGF2 binders on small-molecule microarrays, primary screen, biochemical, small-molecule microarray, 635/667 nm fluorescence (AID 1133). The note with it: small-molecule microarray binding, FGF2, fluorescence 635/667; higher = more signal.
Assay [15] is described as follows: mitochondrial membrane potential change in A549 cells, profiling panel, cell-based, JC-1 fluorescence, basal, 24 h, 100 nL (AID 1138).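 Also: A549 lung adenocarcinoma cells under basal conditions with no added stimulus; test concentration not given here.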 To be noted: higher = more signal.
A further assay concerns Lefty1. In words: Lefty1 binders on small-molecule microarrays, primary screen, biochemical, small-molecule microarray, 635/667 nm fluorescence (AID 1139). The note with it: small-molecule microarray binding, fluorescence 635/667; higher = more signal.
The subject of assay [16] is wheat germ agglutinin (Triticum aestivum), Alexa647-labelled. The assay can be described thus: wheat germ agglutinin binders on compound microarrays, profiling panel, artefact control for SMM control-protein annotation, biochemical, small-molecule microarray, 635/667 nm fluorescence (AID 1140).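 Also: score merges 667 nm feature emission with signal to noise over triplicate slides.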 To be noted: WGA-A647 binding, 635 nm fluorescence, higher = more signal.
For assay [17], the target named is Luciferin 4-monooxygenase (Photinus pyralis) (UniProt P08659). The assay can be described thus: firefly luciferase enzyme inhibitors, primary screen, biochemical, luminescence, purified enzyme, 2006 set (AID 1141).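 Also: cell-free assay with purified firefly luciferase at 100 ng per well in PBS; test concentration not given here.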 To be noted: SteadyGlo luminescence, 30 min, higher = more signal, called active from +8 up or from −8 down.

The structures appear in SMILES notation. Calls of active or inactive are those of the source.

Sequence of Concanavalin-A (Canavalia ensiformis) (P02866 whole entry, looked up): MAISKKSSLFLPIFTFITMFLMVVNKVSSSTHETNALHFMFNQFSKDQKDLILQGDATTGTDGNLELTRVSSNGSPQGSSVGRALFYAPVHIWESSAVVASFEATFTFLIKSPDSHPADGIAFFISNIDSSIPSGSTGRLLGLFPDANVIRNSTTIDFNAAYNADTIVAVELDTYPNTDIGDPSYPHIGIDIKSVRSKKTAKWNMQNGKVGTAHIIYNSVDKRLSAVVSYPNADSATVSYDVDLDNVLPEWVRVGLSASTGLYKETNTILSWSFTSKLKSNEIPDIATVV
Sequence of Follistatin (Homo sapiens) (P19883 whole entry, looked up): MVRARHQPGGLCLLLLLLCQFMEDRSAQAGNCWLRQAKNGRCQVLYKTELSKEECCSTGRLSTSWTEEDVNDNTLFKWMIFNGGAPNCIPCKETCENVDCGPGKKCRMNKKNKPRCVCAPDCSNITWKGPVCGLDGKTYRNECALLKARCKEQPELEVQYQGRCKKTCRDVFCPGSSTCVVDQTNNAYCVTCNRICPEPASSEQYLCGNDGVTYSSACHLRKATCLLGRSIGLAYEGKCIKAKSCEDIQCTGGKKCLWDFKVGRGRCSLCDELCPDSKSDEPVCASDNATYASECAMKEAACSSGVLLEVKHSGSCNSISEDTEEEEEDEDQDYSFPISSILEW
Sequence of Luciferin 4-monooxygenase (Photinus pyralis) (P08659 whole entry, looked up): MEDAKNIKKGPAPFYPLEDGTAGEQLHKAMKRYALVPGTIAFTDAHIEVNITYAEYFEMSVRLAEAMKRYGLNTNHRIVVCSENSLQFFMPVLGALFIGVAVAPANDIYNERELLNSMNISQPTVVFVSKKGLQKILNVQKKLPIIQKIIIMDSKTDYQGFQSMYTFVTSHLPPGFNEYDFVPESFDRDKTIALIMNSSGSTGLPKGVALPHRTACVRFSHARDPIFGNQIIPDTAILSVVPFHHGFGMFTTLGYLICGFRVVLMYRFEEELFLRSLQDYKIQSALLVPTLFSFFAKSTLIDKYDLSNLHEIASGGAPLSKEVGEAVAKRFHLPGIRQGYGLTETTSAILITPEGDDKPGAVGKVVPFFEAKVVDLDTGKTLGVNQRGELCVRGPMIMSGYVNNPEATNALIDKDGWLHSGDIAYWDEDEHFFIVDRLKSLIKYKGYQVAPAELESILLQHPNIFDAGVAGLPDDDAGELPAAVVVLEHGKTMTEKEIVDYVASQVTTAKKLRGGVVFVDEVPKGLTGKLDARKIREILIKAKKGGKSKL
Sequence of Albumin (Bos taurus) (P02769 whole entry, looked up): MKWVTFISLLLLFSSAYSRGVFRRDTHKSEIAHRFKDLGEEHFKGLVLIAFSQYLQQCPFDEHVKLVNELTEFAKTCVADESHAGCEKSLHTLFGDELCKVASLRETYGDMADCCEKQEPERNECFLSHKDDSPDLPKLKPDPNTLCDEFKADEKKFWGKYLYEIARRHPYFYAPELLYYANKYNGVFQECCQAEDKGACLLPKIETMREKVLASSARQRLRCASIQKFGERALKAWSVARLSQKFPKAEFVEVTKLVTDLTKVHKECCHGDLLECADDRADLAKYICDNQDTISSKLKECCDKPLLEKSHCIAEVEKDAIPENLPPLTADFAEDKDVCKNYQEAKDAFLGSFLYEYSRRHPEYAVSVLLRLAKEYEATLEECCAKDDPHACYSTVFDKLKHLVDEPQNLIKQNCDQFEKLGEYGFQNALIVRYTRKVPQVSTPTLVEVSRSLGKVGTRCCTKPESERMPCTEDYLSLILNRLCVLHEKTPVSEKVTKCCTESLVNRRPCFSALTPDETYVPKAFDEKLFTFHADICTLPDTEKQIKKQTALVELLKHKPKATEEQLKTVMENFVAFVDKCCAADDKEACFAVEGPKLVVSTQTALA
Sequence of Fibroblast growth factor 2 (Homo sapiens) (P09038 whole entry, looked up): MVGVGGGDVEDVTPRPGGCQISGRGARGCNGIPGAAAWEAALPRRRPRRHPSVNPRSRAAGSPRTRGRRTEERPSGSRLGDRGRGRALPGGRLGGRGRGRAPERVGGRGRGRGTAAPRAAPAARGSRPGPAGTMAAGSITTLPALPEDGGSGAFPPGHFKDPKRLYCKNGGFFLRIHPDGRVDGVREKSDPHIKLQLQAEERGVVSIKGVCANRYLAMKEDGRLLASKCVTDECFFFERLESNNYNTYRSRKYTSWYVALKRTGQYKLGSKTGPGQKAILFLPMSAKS
Sequence of Focal adhesion kinase 1 (Homo sapiens) (Q05397 whole entry, looked up): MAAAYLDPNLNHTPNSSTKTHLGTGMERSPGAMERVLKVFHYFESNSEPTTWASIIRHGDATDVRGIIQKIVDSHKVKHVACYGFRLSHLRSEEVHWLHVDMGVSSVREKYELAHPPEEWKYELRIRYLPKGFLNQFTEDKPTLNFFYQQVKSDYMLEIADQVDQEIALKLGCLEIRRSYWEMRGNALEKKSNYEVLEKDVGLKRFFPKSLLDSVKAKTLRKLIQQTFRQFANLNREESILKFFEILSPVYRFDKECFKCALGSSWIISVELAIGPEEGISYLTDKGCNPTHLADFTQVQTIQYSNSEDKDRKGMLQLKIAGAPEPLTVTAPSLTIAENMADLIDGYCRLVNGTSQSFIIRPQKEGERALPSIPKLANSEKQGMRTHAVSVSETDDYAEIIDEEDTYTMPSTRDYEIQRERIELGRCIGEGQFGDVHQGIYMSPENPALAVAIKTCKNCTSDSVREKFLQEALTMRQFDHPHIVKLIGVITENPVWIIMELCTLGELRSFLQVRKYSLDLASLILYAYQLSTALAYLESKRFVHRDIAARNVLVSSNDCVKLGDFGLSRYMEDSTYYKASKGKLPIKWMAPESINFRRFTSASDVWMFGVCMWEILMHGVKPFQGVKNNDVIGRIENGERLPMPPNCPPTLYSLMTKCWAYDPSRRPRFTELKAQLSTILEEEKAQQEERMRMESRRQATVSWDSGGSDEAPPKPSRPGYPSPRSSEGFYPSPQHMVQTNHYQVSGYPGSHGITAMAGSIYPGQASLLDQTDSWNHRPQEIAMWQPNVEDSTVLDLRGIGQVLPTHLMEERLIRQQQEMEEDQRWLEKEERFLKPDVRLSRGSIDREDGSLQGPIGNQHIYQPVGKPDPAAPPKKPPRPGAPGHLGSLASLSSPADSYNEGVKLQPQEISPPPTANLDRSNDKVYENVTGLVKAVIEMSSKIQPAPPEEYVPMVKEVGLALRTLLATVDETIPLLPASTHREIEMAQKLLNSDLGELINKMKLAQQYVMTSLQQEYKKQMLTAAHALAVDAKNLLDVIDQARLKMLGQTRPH

As to `CO[C@@H]1COC(=O)CC=C[C@@H](C)[C@H](OC)COC(=O)CC=C[C@H]1C`, the composite z-score is -0.978 in the assay with Albumin (Bos taurus); -0.103 in assay [2]; -0.169 in [3]; -0.374 in assay [4]; -0.168 in assay [5]; -0.412 in assay [6]. The composite z-score is -0.345 in the assay on Sam68 (KHDRBS1); 1.48 in assay [7]; -0.362 in assay [8]; 0.0112 in [9]; -1.31 in assay [10]; -0.436 in assay [11]. Also, the composite z-score was -1.05 in assay [12]; 1.48 in [13]; 1.34 in [14]; 0.712 with Lefty1; -0.812 in assay [16]. The composite Z-score in [1] was 0.413 (inactive). Moreover, the z-score in assay [15] was 1.77; in assay [17], -1.08 (inactive).

Take `CO[C@@H]1COC(=O)CC=C[C@H](C)COC(=O)[C@H](Cc2ccccc2)NC(=O)CC=C[C@H]1C`: the composite z-score in the assay with Albumin (Bos taurus) was -2.04; in assay [2] it was -0.162; in assay [3] it was -0.167; in assay [4], -0.155; in assay [5] it was -0.596; in assay [6], 0.0055. The composite z-score is 0.294 with Sam68 (KHDRBS1); 1.53 in [7]; -0.651 in [8]; 0.236 in assay [9]; -1.13 in assay [10]; -0.389 in [11]. Also, the composite z-score is -0.811 in [12]; 0.997 in assay [13]; 1.38 in assay [14]; 1.54 in the assay on Lefty1; -1.61 in assay [16]. For the same compound, in assay [1], the composite Z-score was 0.772 (inactive). Also, the z-score is 1.5 in assay [15] and -0.964 (inactive) in assay [17].

Consider `Cc1ccc(S[C@]2(C(=O)NC3CC3)CC(=O)N(Cc3cc(C(F)(F)F)cc(C(F)(F)F)c3)[C@@H]2c2ccc(CO)cc2)cc1`, for which the composite z-score with Albumin (Bos taurus) is 0.371; in assay [2], -0.0345; in [3], -0.169; in assay [4] it was 0.375; in assay [5], 0.42; in assay [6], 1.13. Besides, the composite z-score in the assay with Sam68 (KHDRBS1) was determined as 0.792; in assay [7], 0.115; in assay [8], 0.633; in [9], 1.79; in assay [10], 0.489; in assay [11], 0.389. Also, the composite z-score is 0.182 in assay [12]; 1.2 in assay [13]; 0.411 in assay [14]; 0.821 with Lefty1; 0.31 in assay [16]. For the same compound, the composite Z-score in assay [1] is -0.421 (inactive). In addition, the z-score is 0.232 in assay [15] and 1.22 (inactive) in assay [17].

For `COc1ccc(CCN2C(=O)[C@@]3(c4ccc([N+](=O)[O-])cc4)CC(=O)N(CC45CC6CC(CC(C6)C4)C5)[C@@H]3c3ccc(CO)cc32)cc1`, the composite z-score is -0.181 with Albumin (Bos taurus); 0.323 in [2]; 0.0437 in assay [3]; 0.446 in assay [4]; 1.38 in assay [5]; -0.415 in [6]. Moreover, the composite z-score in the assay on Sam68 (KHDRBS1) was 0.644; in assay [7] it was 0.569; in assay [8] it was 0.402; in [9], 0.286; in [10] it was 0.415; in [11], 0.38. The composite z-score was 0.138 in assay [12]; 0.572 in assay [13]; -0.0451 in [14]; -0.531 in the assay with Lefty1; -0.0366 in assay [16]. In addition, in [1], the composite Z-score is 0.653 (inactive). In addition, the z-score in assay [15] was 1.15; in assay [17], -0.736 (inactive).

In the case of `COc1cc2c(cc1OC)CN(C(=O)[C@@H]1[C@H]3C(=O)O[C@H](c4ccccc4)[C@H](c4ccccc4)N3[C@H](c3ccccc3OCCO)[C@@]13C(=O)Nc1ccccc13)CC2`, the composite z-score in the assay with Albumin (Bos taurus) is 0.665; in assay [2], 0.746; in [3], -0.112; in assay [4] it was 0.609; in assay [5], 0.938; in assay [6], 1.31. Also, the composite z-score is 1.2 in the assay with Sam68 (KHDRBS1); 0.182 in assay [7]; 0.997 in assay [8]; 2.5 in [9]; 1.22 in [10]; 0.702 in [11]. Also, the composite z-score in assay [12] was 0.833; in [13], 0.666; in assay [14] it was 0.465; in the assay on Lefty1, 0.0595; in [16], 0.849. Moreover, the composite Z-score in assay [1] was -0.316 (inactive). In addition, the z-score is 0.447 in assay [15] and -1.38 (inactive) in assay [17].

The values above are taken from PubChem BioAssay.
